Source: PubChem BioAssay AID485344 (National Center for Advancing Translational Sciences (NCATS), 2010)
The whole screen tested about 340,000 compounds, of which about 6,900 (2%) were called active. No stated cut-off is given here; in the data, active means inhibition above about 30%; inactive means below that, where a call was filed. What follows is part of a selection rich in actives, with near analogues and random picks from the rest.

Target: D(2) dopamine receptor (Homo sapiens) (UniProt P14416)
Sequence (P14416 whole entry, looked up): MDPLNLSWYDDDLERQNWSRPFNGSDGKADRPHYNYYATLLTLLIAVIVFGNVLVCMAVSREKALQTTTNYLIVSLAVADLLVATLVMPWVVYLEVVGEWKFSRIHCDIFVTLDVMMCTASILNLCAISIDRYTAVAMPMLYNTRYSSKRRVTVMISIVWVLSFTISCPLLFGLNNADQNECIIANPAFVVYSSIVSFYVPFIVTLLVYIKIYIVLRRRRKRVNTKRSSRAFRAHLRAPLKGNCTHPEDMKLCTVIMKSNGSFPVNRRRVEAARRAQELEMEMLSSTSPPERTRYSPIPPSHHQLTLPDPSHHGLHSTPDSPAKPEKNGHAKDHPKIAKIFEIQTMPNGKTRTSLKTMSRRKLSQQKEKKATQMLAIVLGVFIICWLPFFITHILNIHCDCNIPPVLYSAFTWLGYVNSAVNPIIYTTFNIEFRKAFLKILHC
Assay: HTS Assay for Allosteric Antagonists of the Human D2 Dopamine Receptor: Primary Screen for Antagonists; further: 0% is about no effect
Details: HEK293 TREx D2 cells, calcium flux, dopamine EC80; at 10 µM; active compounds read high
Description: NIH Chemical Genomics Center [NCGC] NIH Molecular Libraries Probe Centers Network [MLPCN] MLPCN Grant: NS064831-01 Assay Submitter (PI): David Sibley Dopamine receptors (DARs) are involved in the etiology and/or therapy of a number of neuropsychiatric and endocrine disorders. For instance, all receptor-based antiparkinsonian drugs work via stimulating the D2 DAR subtype whereas all FDA-approved antipsychotic agents are antagonists of this receptor. […] There are three different types of allosteric modulators that we are seeking, two of which will stimulate or augment receptor signaling, allosteric agonists and potentiators, while the third, allosteric antagonists, will attenuate receptor signaling. The present primary screening assay measures compound antagonism after an EC80 addition of dopamine by tracking calcium flux in a […], inducible Hek293 Trex D2 cell line.
Freshly passaged cells are plated in 1536 well black, clear bottom plates at a density of 4000 cells/well in 3 ul of complete media containing 1x tetracycline inducer. After an overnight incubation at 30 C in 5% CO2, cells are loaded with 2 ul of the no wash Calcium Assay Kit (ABD Bioquest) and incubated at room temperature for 30 to 90 minutes. Agonist read: A 10 cycle (1 second/cycle) baseline measurement is taken and then the FDSS online 1536 pintool delivers 23 nl of compound library (as well as dopamine controls) to the plate. The plate is measured for kinetically at 1 cycle/sec for 180 seconds. Following the 180 second read, 1 ul of an EC80 (negative modulation assay) is delivered by an onboard pipette head. Measurements are taken kinetically for an additional 180 seconds.

SMILES	inhibition
CCc1cccc2c(C#N)cn(CC(=O)N3CCOCC3)c12	-4.1% (inactive)
CN1CCC(N(C)Cc2cccnc2)CC1	11.8% (inactive)
COC(=O)C1=C(c2ccc(F)cc2OCc2ccccc2)C[C@@H]2CC[C@H]1N2C(=O)NCc1ccc2[nH]ccc2c1	4.27% (inactive)
CCOC(=O)C1(CCc2ccccc2)CCN(Cc2ccco2)CC1	1.26% (inactive)
COC(=O)C1=C(c2ccccc2OCc2ccccc2)C[C@@H]2CC[C@H]1N2C(=O)NCc1ccc(OC)cc1	-2.56% (inactive)
O=C(Cc1ccccc1[N+](=O)[O-])N1CCN(Cc2ccc3c(c2)OCO3)CC1	-19.1% (inactive)
COc1ccc(C(=O)C2CN(C)CC2C(=O)c2ccc(OC)cc2)cc1 (stereo not given)	4.54% (inactive)
COC(=O)C1=C(c2cccc(OCc3ccccc3)c2)C[C@@H]2CC[C@H]1N2C(=O)NNCc1ccccc1	-6.45% (inactive)
COC(=O)C1=C(c2ccc3ccccc3c2)C[C@@H]2CC[C@H]1N2C(=O)NCCO	-12.6% (inactive)
Fc1ccc(N2CCN(Cc3ccc4c(c3)OCO4)CC2)cc1	65.6% (active)
COC(=O)C1=C(c2ccc(F)cc2OCc2ccccc2)C[C@@H]2CC[C@H]1N2C(=O)NCc1ccc(Cl)cc1	-5.86% (inactive)
COC(=O)C1=C(c2ccc(Cl)c(C(F)(F)F)c2)C[C@@H]2CC[C@H]1N2C(=O)NC(C)C	-9.37% (inactive)
CN1CCC(OC(=O)c2cccc(F)c2)CC1	8.08% (inactive)
Cc1ccc(C2CN(C)CC2C(=O)c2ccc(F)cc2)cc1 (stereo not given)	70% (active)
COc1ccc(CN2CCN(c3ccccc3F)CC2)c(OC)c1	76.4% (active)
Fc1cccc(F)c1CN1CCN(Cc2c(F)cccc2F)CC1	-7.4% (inactive)
Cn1c(O)c(C(=Nc2ccc(F)cc2)c2ccccc2)c(=O)n(C)c1=O	-2.27% (inactive)
CCN1CCN(Cc2cc(OC)c3c(c2)OCO3)CC1	-21.1% (inactive)

SMILES	inhibition
O=C(O)CCn1cc(C=C2C(=O)NC(=S)NC2=O)c(-c2cccc(Br)c2)n1	18.3% (inactive)
c1cncc(CNC2=NCCC2)c1	-1.77% (inactive)
C[C@]12CC[C@H](O)C[C@H]1CC[C@@H]1C2CC[C@]2(C)[C@@H](C3=CC(=O)OC3)[C@@H](O)C[C@]12O (stereo not given in full)	8.92% (inactive)
CC(C)c1ccc(O)c(CN2CCN(c3ccccc3)CC2)c1	-16.3% (inactive)
COC(=O)C1=C(c2ccc(Cl)c(C(F)(F)F)c2)C[C@@H]2CC[C@H]1N2C(=O)NC1CC1	-0.929% (inactive)
Oc1cc2c(cc1CN1CCN(c3ccccc3)CC1)OCO2	108% (active)
COc1ccccc1CN1CCN(C(=O)Cc2ccccc2)CC1	-40.7% (inactive)
COc1ccc(CNCCc2c[nH]c3ccccc23)cc1OC	22.9% (inactive)
COC(=O)C1=C(c2cccc(OCc3ccccc3)c2)C[C@@H]2CC[C@H]1N2C(=O)NCc1ccc(Br)cc1	-11.9% (inactive)
COC(=O)C1=C(c2ccc(F)cc2OCc2ccccc2)C[C@@H]2CC[C@H]1N2C(=O)NCc1ccc(OC)c(OC)c1	-1.84% (inactive)
COC(=O)C1=C(c2ccc(-c3ccccc3)c(F)c2)C[C@@H]2CC[C@H]1N2C(=O)NCc1ccc(F)cc1	-5.61% (inactive)
c1cncc(CNCCc2c[nH]c3ccccc23)c1	33% (active)
Cc1cc(=O)oc2c(C)c(OCC(=O)N3CCN(Cc4ccc5c(c4)OCO5)CC3)ccc12	3.54% (inactive)
NCC(O)c1ccc(O)cc1 (stereo not given)	32.1% (active)
Cc1ccccc1NC(=O)COC(=O)c1cc(C)n(C2CC2)c1C	6.13% (inactive)
CCOC(=O)C1(Cc2ccc(Cl)cc2)CCN(C(C)CCn2cccn2)CC1 (stereo not given)	77.6% (active)
CCc1ccc(OCC(=O)N2CCN(CC(=O)Nc3ccccc3Cl)CC2)cc1	-8.62% (inactive)
